In PubChem BioAssay AID1159580 (chemical genetic matrix, 2015):
In all, about 5,500 compounds went through this assay and about 2,000 (36%) were called active. About 18% were inconclusive and are not listed. Cut-off read from the data, not from the text of the source: active = normalized growth mostly below about 0.91 (no sharp cut-off); inconclusive = no clear call, values can overlap the other calls; inactive = mostly above about 0.92. The list shows a part of the results.

Assay: chemical genetic growth profiling, strain panel (AID 1159580);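 note: tested at 20 µM; growth read once vehicle control cultures reached saturation at 30 °C; 1 = growth at the plate median or of vehicle wells; lower values mean less growth of the strain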
Conditions: growth OD

Measured: normalized growth

CN(C)CCC[C@@]1(c2ccc(F)cc2)OCc2cc(C#N)ccc21
inactive: S. cerevisiae deletion strains, locus YAL013W, strain DEP1, hits give low values 1.02 | S. cerevisiae deletion strains, locus YBR021W, strain FUR4, hits give low values 1.02 | S. cerevisiae deletion strains, locus YBR229C, strain ROT2, hits give low values 1.01 | S. cerevisiae deletion strains, locus YCL029C, strain bik1, hits give low values 1.02 | S. cerevisiae deletion strains, locus YDL035C, strain GPR1, hits give low values 1.02 | S. cerevisiae deletion strains, locus YDL074C, strain BRE1, hits give low values 1.02 | S. cerevisiae deletion strains, locus YDL101C, strain DUN1, hits give low values 1.02 | S. cerevisiae deletion strains, locus YDL134C, strain PPH21, hits give low values 1.01 | S. cerevisiae deletion strains, locus YDL185W, strain tfp1, hits give low values 1.03 | S. cerevisiae deletion strains, locus YDL192W, strain arf1, hits give low values 1.02 | S. cerevisiae deletion strains, locus YDR101C, strain arx1, hits give low values 1.02 | S. cerevisiae deletion strains, locus YDR150W, strain NUM1, hits give low values 1.02 | S. cerevisiae deletion strains, locus YDR162C, strain NBP2, hits give low values 1.01 | S. cerevisiae deletion strains, locus YDR318W, strain mcm21, hits give low values 1.03 | S. cerevisiae deletion strains, locus YDR388W, hits give low values 1.02 | S. cerevisiae deletion strains, locus YDR502C, strain sam2, hits give low values 1.02 | S. cerevisiae deletion strains, locus YEL061C, strain CIN8, hits give low values 1.01 | S. cerevisiae deletion strains, locus YER110C, hits give low values 1.03 | S. cerevisiae deletion strains, locus YER155C, strain BEM2, hits give low values 1.01 | S. cerevisiae deletion strains, locus YER167W, strain BCK2, hits give low values 1.02 | S. cerevisiae deletion strains, locus YGL078C, strain dbp3, hits give low values 1.03 | S. cerevisiae deletion strains, locus YGL086W, strain mad1, hits give low values 1.02 | S. cerevisiae deletion strains, locus YGL248W, strain PDE1, hits give low values 1.02 | S. cerevisiae deletion strains, locus YGR078C, strain PAC10, hits give low values 1.03 | S. cerevisiae deletion strains, locus YGR135W, strain pre9, hits give low values 1.03 | S. cerevisiae deletion strains, locus YGR229C, strain SMI1, hits give low values 1.02 | S. cerevisiae deletion strains, locus YGR252W, strain gcn5, hits give low values 1.06 | S. cerevisiae deletion strains, locus YHR030C, strain SLT2, hits give low values 1.01 | S. cerevisiae deletion strains, locus YHR079C, strain IRE1 (second series), hits give low values 1.02 | S. cerevisiae deletion strains, locus YHR094C, strain hxt1, hits give low values 1.02 | S. cerevisiae deletion strains, locus YHR129C, strain ARP1, hits give low values 1.01 | S. cerevisiae deletion strains, locus YHR200W, strain rpn10, hits give low values 1.02 | S. cerevisiae deletion strains, locus YIL066C, strain RNR3, hits give low values 1.03 | S. cerevisiae deletion strains, locus YIL073C, strain SPO22, hits give low values 1.06 | S. cerevisiae deletion strains, locus YIL125W, strain kgd1, hits give low values 1.02 | S. cerevisiae deletion strains, locus YIR030C, strain dcg1, hits give low values 1.02 | S. cerevisiae deletion strains, locus YJL095W, strain BCK1, hits give low values 1.02 | S. cerevisiae deletion strains, locus YJL134W, strain LCB3, hits give low values 1.03 | S. cerevisiae deletion strains, locus YJL168C, strain set2, hits give low values 1.02 | S. cerevisiae deletion strains, locus YJL187C, strain SWE1 (second series), hits give low values 1.02 | S. cerevisiae deletion strains, locus YJR043C, strain POL32, hits give low values 1.01 | S. cerevisiae deletion strains, locus YJR075W, strain HOC1, hits give low values 1.01 | S. cerevisiae deletion strains, locus YKL009W, strain mrt4, hits give low values 1.03 | S. cerevisiae deletion strains, locus YKL068W, hits give low values 1.02 | S. cerevisiae deletion strains, locus YKL085W, strain MDH1 (second series), hits give low values 0.999 | S. cerevisiae deletion strains, locus YKL085W, strain MDH1, hits give low values 0.999 | S. cerevisiae deletion strains, locus YKL190W, strain CNB1, hits give low values 1.03 | S. cerevisiae deletion strains, locus YKR001C, strain vps1, hits give low values 1.03 | S. cerevisiae deletion strains, locus YLR039C, strain RIC1, hits give low values 1.04 | S. cerevisiae deletion strains, locus YLR058C, strain SHM2, hits give low values 1.02 | S. cerevisiae deletion strains, locus YLR102C, strain apc9, hits give low values 1.02 | S. cerevisiae deletion strains, locus YLR262C, strain YPT6, hits give low values 1.04 | S. cerevisiae deletion strains, locus YLR268W, strain sec22, hits give low values 1.01 | S. cerevisiae deletion strains, locus YLR330W, strain CHS5, hits give low values 1.01 | S. cerevisiae deletion strains, locus YLR342W, strain FKS1 (second series), hits give low values 1.03 | S. cerevisiae deletion strains, locus YLR371W, strain rom2, hits give low values 1.02 | S. cerevisiae deletion strains, locus YLR418C, strain cdc73, hits give low values 1 | S. cerevisiae deletion strains, locus YML016C, strain PPZ1, hits give low values 1.02 | S. cerevisiae deletion strains, locus YML032C, strain rad52, hits give low values 1.02 | S. cerevisiae deletion strains, locus YML124C, strain tub3, hits give low values 1.01 | S. cerevisiae deletion strains, locus YMR078C, strain ctf18, hits give low values 1.03 | S. cerevisiae deletion strains, locus YMR223W, strain ubp8, hits give low values 1.04 | S. cerevisiae deletion strains, locus YMR263W, strain SAP30, hits give low values 1.02 | S. cerevisiae deletion strains, locus YMR307W, strain GAS1, hits give low values 1.05 | S. cerevisiae deletion strains, locus YNL067W, strain RPL9B, hits give low values 1.02 | S. cerevisiae deletion strains, locus YNL128W, strain TEP1, hits give low values 1.02 | S. cerevisiae deletion strains, locus YNL153C, strain GIM3, hits give low values 1.01 | S. cerevisiae deletion strains, locus YNL233W, strain BNI4, hits give low values 1.01 | S. cerevisiae deletion strains, locus YNL250W, strain rad50, hits give low values 1.03 | S. cerevisiae deletion strains, locus YNL271C, strain bni1, hits give low values 1.03 | S. cerevisiae deletion strains, locus YNL298W, strain CLA4, hits give low values 1.04 | S. cerevisiae deletion strains, locus YNL307C, strain MCK1, hits give low values 1.02 | S. cerevisiae deletion strains, locus YNL322C, strain KRE1, hits give low values 1.01 | S. cerevisiae deletion strains, locus YNR052C, strain pop2, hits give low values 1.02 | S. cerevisiae deletion strains, locus YOL006C, strain TOP1, hits give low values 1.05 | S. cerevisiae deletion strains, locus YOL012C, strain htz1 1.16 | S. cerevisiae deletion strains, locus YOL147C, strain pex11, hits give low values 1.02 | S. cerevisiae deletion strains, locus YOR061W, strain CKA2, hits give low values 1.02 | S. cerevisiae deletion strains, locus YOR069W, strain VPS5, hits give low values 1.01 | S. cerevisiae deletion strains, locus YOR136W, strain idh2, hits give low values 1.02 | S. cerevisiae deletion strains, locus YOR144C, strain elg1, hits give low values 1.02 | S. cerevisiae deletion strains, locus YOR184W, strain ser1, hits give low values 1.03 | S. cerevisiae deletion strains, locus YOR316C, strain cot1, hits give low values 1.02 | S. cerevisiae deletion strains, locus YPL055C, strain LGE1, hits give low values 1.03 | S. cerevisiae deletion strains, locus YPL241C, strain CIN2, hits give low values 1.01 | S. cerevisiae deletion strains, locus YPR119W, strain clb2, hits give low values 1.01 | S. cerevisiae deletion strains, locus YPR141C, strain kar3, hits give low values 1.03 | S. cerevisiae deletion strains, locus YPR163C, strain tif3, hits give low values 1.02 | S. cerevisiae deletion strains, locus YPR167C, strain met16, hits give low values 1.02 | S. cerevisiae deletion strains, strain wtn01, hits give low values 1.01 | S. cerevisiae strains, strain wild type, hits give low values 1.02
